Experimental data as given in PubChem BioAssay AID1159580 (chemical genetic matrix, 2015).
Out of some 5,500 compounds screened, about 2,000 (36%) were called active. About 18% were inconclusive and are not listed. No stated cut-off is given here; in the data, active means normalized growth mostly below about 0.91 (no sharp cut-off); inconclusive means no clear call, values can overlap the other calls; inactive means mostly above about 0.92. This is one part of the list.

Test: chemical genetic growth profiling, strain panel (AID 1159580);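 further: tested at 20 µM; growth read once vehicle control cultures reached saturation at 30 °C; 1 = growth at the plate median or of vehicle wells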
Conditions: growth OD

Measured: normalized growth

NC[C@@H]1O[C@H](O[C@@H]2[C@@H](CO)OC(O[C@@H]3[C@@H](O)[C@H](N)C[C@H](N)[C@H]3OC3O[C@H](CN)[C@@H](O)[C@H](O)[C@H]3N)[C@@H]2O)[C@H](N)[C@@H](O)[C@@H]1O (some centres not stated)
inactive: S. cerevisiae deletion strains, locus YJR075W, strain HOC1, stronger effect = lower value 1.02 | S. cerevisiae deletion strains, locus YKL009W, strain mrt4, stronger effect = lower value 1.06 | S. cerevisiae deletion strains, locus YKL068W, stronger effect = lower value 1.01 | S. cerevisiae deletion strains, locus YKL085W, strain MDH1 (second series), stronger effect = lower value 1.01 | S. cerevisiae deletion strains, locus YKL085W, strain MDH1, stronger effect = lower value 1.01 | S. cerevisiae deletion strains, locus YKL160W, strain elf1, stronger effect = lower value 1.02 | S. cerevisiae deletion strains, locus YKL190W, strain CNB1, stronger effect = lower value 1 | S. cerevisiae deletion strains, locus YKR001C, strain vps1, stronger effect = lower value 1.04 | S. cerevisiae deletion strains, locus YKR026C, strain gcn3, stronger effect = lower value 1.03 | S. cerevisiae deletion strains, locus YKR091W, strain srl3, stronger effect = lower value 1.02 | S. cerevisiae deletion strains, locus YLL001W, strain dnm1, stronger effect = lower value 1.06 | S. cerevisiae deletion strains, locus YLL026W, stronger effect = lower value 1.02 | S. cerevisiae deletion strains, locus YLL041C, strain sdh2, stronger effect = lower value 1.02 | S. cerevisiae deletion strains, locus YLR027C, strain aat2, stronger effect = lower value 1.01 | S. cerevisiae deletion strains, locus YLR039C, strain RIC1, stronger effect = lower value 0.973 | S. cerevisiae deletion strains, locus YLR058C, strain SHM2, stronger effect = lower value 1 | S. cerevisiae deletion strains, locus YLR102C, strain apc9, stronger effect = lower value 1.02 | S. cerevisiae deletion strains, locus YLR113W, strain HOG1, stronger effect = lower value 0.981 | S. cerevisiae deletion strains, locus YLR221C, strain rsa3, stronger effect = lower value 1.04 | S. cerevisiae deletion strains, locus YLR258W, strain gsy2, stronger effect = lower value 1.01 | S. cerevisiae deletion strains, locus YLR262C, strain YPT6 (second series), stronger effect = lower value 1.03 | S. cerevisiae deletion strains, locus YLR262C, strain YPT6, stronger effect = lower value 1.02 | S. cerevisiae deletion strains, locus YLR268W, strain sec22, stronger effect = lower value 1.05 | S. cerevisiae deletion strains, locus YLR320W, strain mms22, stronger effect = lower value 1.05 | S. cerevisiae deletion strains, locus YLR330W, strain CHS5, stronger effect = lower value 0.996 | S. cerevisiae deletion strains, locus YLR342W, strain FKS1 (second series), stronger effect = lower value 1.03 | S. cerevisiae deletion strains, locus YLR342W, strain FKS1, stronger effect = lower value 1.03 | S. cerevisiae deletion strains, locus YLR357W, strain rsc2, stronger effect = lower value 1.04 | S. cerevisiae deletion strains, locus YLR370C, strain arc18, stronger effect = lower value 1.04 | S. cerevisiae deletion strains, locus YLR371W, strain rom2, stronger effect = lower value 1.02 | S. cerevisiae deletion strains, locus YLR384C, strain iki3, stronger effect = lower value 1.03 | S. cerevisiae deletion strains, locus YLR418C, strain cdc73, stronger effect = lower value 1.04 | S. cerevisiae deletion strains, locus YML016C, strain PPZ1, stronger effect = lower value 1.01 | S. cerevisiae deletion strains, locus YML032C, strain rad52, stronger effect = lower value 1.02 | S. cerevisiae deletion strains, locus YML120C, strain ndi1, stronger effect = lower value 1.05 | S. cerevisiae deletion strains, locus YML124C, strain tub3, stronger effect = lower value 1.01 | S. cerevisiae deletion strains, locus YMR058W, strain fet3, stronger effect = lower value 1.03 | S. cerevisiae deletion strains, locus YMR078C, strain ctf18, stronger effect = lower value 1.04 | S. cerevisiae deletion strains, locus YMR125W, strain sto1, stronger effect = lower value 1.04 | S. cerevisiae deletion strains, locus YMR129W, stronger effect = lower value 1.02 | S. cerevisiae deletion strains, locus YMR205C, strain PFK2, stronger effect = lower value 1.03 | S. cerevisiae deletion strains, locus YMR223W, strain ubp8, stronger effect = lower value 1 | S. cerevisiae deletion strains, locus YMR231W, strain pep5, stronger effect = lower value 1.03 | S. cerevisiae deletion strains, locus YMR263W, strain SAP30, stronger effect = lower value 1.01 | S. cerevisiae deletion strains, locus YMR307W, strain GAS1, stronger effect = lower value 1.1 | S. cerevisiae deletion strains, locus YNL067W, strain RPL9B, stronger effect = lower value 1.02 | S. cerevisiae deletion strains, locus YNL071W, strain lat1, stronger effect = lower value 1.03 | S. cerevisiae deletion strains, locus YNL128W, strain TEP1, stronger effect = lower value 1.02 | S. cerevisiae deletion strains, locus YNL153C, strain GIM3, stronger effect = lower value 1 | S. cerevisiae deletion strains, locus YNL183C, strain NPR1, stronger effect = lower value 0.944 | S. cerevisiae deletion strains, locus YNL209W, strain ssb2, stronger effect = lower value 1.03 | S. cerevisiae deletion strains, locus YNL233W, strain BNI4, stronger effect = lower value 0.985 | S. cerevisiae deletion strains, locus YNL248C, strain rpa49, stronger effect = lower value 0.992 | S. cerevisiae deletion strains, locus YNL250W, strain rad50, stronger effect = lower value 1 | S. cerevisiae deletion strains, locus YNL271C, strain bni1, stronger effect = lower value 1.02 | S. cerevisiae deletion strains, locus YNL298W, strain CLA4, stronger effect = lower value 1.01 | S. cerevisiae deletion strains, locus YNL307C, strain MCK1, stronger effect = lower value 1.02 | S. cerevisiae deletion strains, locus YNL322C, strain KRE1 (second series), stronger effect = lower value 1.04 | S. cerevisiae deletion strains, locus YNL322C, strain KRE1, stronger effect = lower value 0.997 | S. cerevisiae deletion strains, locus YNR049C, strain mso1, stronger effect = lower value 1.03 | S. cerevisiae deletion strains, locus YNR052C, strain pop2, stronger effect = lower value 1.01 | S. cerevisiae deletion strains, locus YOL006C, strain TOP1, stronger effect = lower value 0.979 | S. cerevisiae deletion strains, locus YOL012C, strain htz1 0.869 | S. cerevisiae deletion strains, locus YOL147C, strain pex11, stronger effect = lower value 1.01 | S. cerevisiae deletion strains, locus YOR001W, strain rrp6, stronger effect = lower value 0.982 | S. cerevisiae deletion strains, locus YOR061W, strain CKA2, stronger effect = lower value 1.01 | S. cerevisiae deletion strains, locus YOR069W, strain VPS5, stronger effect = lower value 1 | S. cerevisiae deletion strains, locus YOR070C, strain gyp1, stronger effect = lower value 1.03 | S. cerevisiae deletion strains, locus YOR080W, strain dia2, stronger effect = lower value 1.03 | S. cerevisiae deletion strains, locus YOR083W, strain WHI5, stronger effect = lower value 1.02 | S. cerevisiae deletion strains, locus YOR106W, strain vam3, stronger effect = lower value 1.04 | S. cerevisiae deletion strains, locus YOR136W, strain idh2, stronger effect = lower value 1.01 | S. cerevisiae deletion strains, locus YOR144C, strain elg1, stronger effect = lower value 1.02 | S. cerevisiae deletion strains, locus YOR184W, strain ser1, stronger effect = lower value 1.03 | S. cerevisiae deletion strains, locus YOR231W, strain MKK1, stronger effect = lower value 1.01 | S. cerevisiae deletion strains, locus YOR265W, strain rbl2, stronger effect = lower value 1.02 | S. cerevisiae deletion strains, locus YOR270C, strain vph1, stronger effect = lower value 1.06 | S. cerevisiae deletion strains, locus YOR290C, strain snf2, stronger effect = lower value 1.04 | S. cerevisiae deletion strains, locus YOR316C, strain cot1, stronger effect = lower value 1.03 | S. cerevisiae deletion strains, locus YPL051W, strain arl3, stronger effect = lower value 1.01 | S. cerevisiae deletion strains, locus YPL055C, strain LGE1, stronger effect = lower value 0.973 | S. cerevisiae deletion strains, locus YPL078C, strain atp4, stronger effect = lower value 1.01 | S. cerevisiae deletion strains, locus YPL106C, strain sse1, stronger effect = lower value 1.01 | S. cerevisiae deletion strains, locus YPL240C, strain hsp82, stronger effect = lower value 1.03 | S. cerevisiae deletion strains, locus YPL241C, strain CIN2, stronger effect = lower value 0.998 | S. cerevisiae deletion strains, locus YPL256C, strain CLN2, stronger effect = lower value 0.997 | S. cerevisiae deletion strains, locus YPR119W, strain clb2, stronger effect = lower value 1.02 | S. cerevisiae deletion strains, locus YPR141C, strain kar3, stronger effect = lower value 1.02 | S. cerevisiae deletion strains, locus YPR163C, strain tif3, stronger effect = lower value 1.03 | S. cerevisiae deletion strains, locus YPR167C, strain met16, stronger effect = lower value 1.02 | S. cerevisiae deletion strains, strain wtn01, stronger effect = lower value 1.03 | S. cerevisiae strains, strain wild type, stronger effect = lower value 1.01
